Mtb bLac sens: beta-lactam sensitization of Mtb H37Rv, H37Rv; M. tuberculosis H37Rv growth with meropenem, percent inhibition; inhibition, % at 25 µM; hit rate 0.27% among 330,000; AID 434955, 2010; call rule not given here;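 note: growth measured after seven days incubation then overnight dye step; 0% = bacteria only wells and 100% = bacteria with antibiotic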
SARS 3CLpro inh: SARS-CoV 3CLpro protease inhibitors, primary screen, biochemical, quenched FRET. hit rate 0.14% among 290,000. Replicase polyprotein 1ab (Severe acute respiratory syndrome coronavirus), P0C6X7. inhibition, % at 6 µM. recombinant SARS-CoV 3CLpro, quenched FRET peptide cleavage; in the data active = inhibition above about 12%
MazF activator: activators of E. coli MazEF toxin-antitoxin RNase, primary screen, biochemical, fluorescence, uHTS | FAM/BHQ RNA-DNA oligo cleavage fluorescence, 5 h | Endoribonuclease toxin MazF (Escherichia coli (strain K12)), P0AE70 | AID 504720, 2011 | hit rate 0.32% among 350,000 | activation, % at 20 µM; in the data active = activation above about 50%
Target sequence (P0AE70 whole entry, looked up): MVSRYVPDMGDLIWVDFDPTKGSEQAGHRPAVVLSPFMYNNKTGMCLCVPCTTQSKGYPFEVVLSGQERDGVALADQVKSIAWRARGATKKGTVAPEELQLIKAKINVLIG
CCHFV vOTU inh: CCHFV vOTU protease inhibitors, primary screen, biochemical, Pep-AMC substrate, fluorescence | Crimean-Congo hemorrhagic fever virus L polyprotein viral ovarian tumor (vOTU) protease … | inhibition, % at 11.5 µM | hit rate 0.55% among 370,000; in the data active = inhibition above about 30%; note: 0% = vehicle wells with enzyme and 100% = no enzyme wells
Sa RN4220 lethal: growth inhibition of S. aureus RN4220, primary screen, OD600 | 16 h | inhibition, % (concentration not given with the values) | hit rate 0.33% among 330,000; in the data active = inhibition above about 85%;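 note: plate controls were untreated cells for no effect and reference antibiotic for full effect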
ugtP null kill: growth inhibition of ugtP-null S. aureus, primary screen, RN4220 ugtP deletion, OD600 | 16 h | growth inhibition, % (concentration not given with the values) | hit rate 0.54% among 330,000 | AID 1259309, 2017; in the data active = growth inhibition above about 68%;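 note: plate controls were untreated wells for no effect and antibiotic for full effect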
* hit, by the source's call; . = no result given; + = active, no number. Most compounds without a hit are left out; they make up all but 1.3% or so of the library.

SMILES	Mtb bLac sens	SARS 3CLpro inh	MazF activator	CCHFV vOTU inh	Sa RN4220 lethal	ugtP null kill
COc1cc(C=NNC(=O)c2cc(-c3c(C)nn(-c4ccccc4)c3C)n[nH]2)ccc1O	.	.	.	.	62	95*
CC(=NNc1cccc(C(F)(F)F)c1)c1ccc(O)cc1	.	.	.	.	1	1
CCCCCCCN1C2=NCCCN2c2ccccc21	-3	-1	926*	6	2	-1
O=C(c1ccc2c(c1)[nH]c(=S)n1c3ccccc3nc21)N1CCN(c2ncccn2)CC1	4	2	91*	7	-2	-21
O=C1CC(N(CCc2ccccc2)C(=S)Nc2ccccc2)C(=O)N1c1ccc(Br)cc1 (configuration not stated)	16	-2	1	10	98*	98*
CN(C)S(=O)(=O)c1ccc(C(=O)Nc2nnc(-c3ccc4c(c3)CCCC4)o2)cc1	97	0	6	-1	98*	99*
Cc1ccc(CSc2ncnc3c2cnn3Cc2ccccc2)cc1	4	5	-7	-3	-4	90*
Cc1ccc(-c2cc(C(F)F)nc(N3CCC(C)CC3)n2)cc1	1	0	-3	3	-5	91*
COC(=O)c1ccc(Oc2ccc(C(C)(C)C)cc2)c([N+](=O)[O-])c1	22	1	-13	1	-15	95*
COc1ccc(S(=O)(=O)N2CCN(Cc3cccc(Cl)c3)CC2)cc1	-1	1	-8	1	6	7
CCN(CC)C(=O)c1ccc(/C=C/c2c[nH]c3ccccc23)[n+](C)c1	0	-2	-217	18	5	2
CCN1C(=O)c2cccc3c(NC(=O)c4ccc5c(c4)OCCO5)ccc1c23	6	-7	95*	9	2	1
O=C(C1=C(O)C(=O)N(c2nccs2)C1c1ccccc1)c1cc2ccccc2o1 (configuration not stated)	-5	-6	227*	-7	7	13
O=c1c2cc(Cl)ccc2nc(-c2ccc([N+](=O)[O-])cc2)n1O	96	4	-22	1	8	-6
CC(=O)OCC1OC(CC=NOC2OC(COC(C)=O)C(OC(C)=O)C(OC(C)=O)C2OC(C)=O)C=CC1OC(C)=O (configuration not stated)	.	.	.	.	6	2
Cc1ccc(C2C3C(=O)N(c4ccccc4)C(=O)C3[C@]3(C)C(=O)N(Cc4ccc(-c5ccccc5)cc4)CC(=O)N23)o1 (some centres not stated)	.	.	.	.	8	6
CC(=O)Nc1ccc(NS(=O)(=O)c2cc(Cl)ccc2Cl)cc1	13	-2	5	25	4	7
CC1C(=O)OCC1NC(=O)OCc1ccccc1 (configuration not stated)	.	.	.	.	5	1
O=C(NN=Cc1ccc(Br)o1)c1ccc2c(c1)OCCO2	.	.	.	.	3	-3
Cc1nn(C)c(C)c1C=NNC(=O)CCn1cc([N+](=O)[O-])cn1	.	.	.	.	3	6
O=[N+]([O-])c1cc(Cl)c2cccnc2c1O	30	-1	-9	23	99*	100*
O=[N+]([O-])c1ccc(S(=O)(=O)NN=C2CCCCC2)cc1	.	.	119*	-3	9	2
CCn1nc(C)c(C=NNC(=O)c2cccc(OC)c2)c1C	.	.	.	.	4	3
Cc1ccc(N(CC(=O)NN=Cc2cccnc2)S(=O)(=O)c2ccccc2)cc1	.	.	.	.	4	2
CN(CC(=O)Nc1ccccc1Cl)C(=O)COC(=O)c1cccs1	-4	.	-25	-14	-1	-8
CCC(=O)NC(c1ccc(C)cc1)c1cc([N+](=O)[O-])c2cccnc2c1O (configuration not stated)	8	-5	-8	17	94*	95*
CON=Cc1ccc(Oc2ccc([N+](=O)[O-])cc2[N+](=O)[O-])c(OC)c1	.	.	.	.	-3	-16
O=C(O)c1ccc(N/N=C/C(Br)=C/c2ccccc2)cc1	5	4	61*	9	.	.
CC(/C=C/c1ccccc1)=NNC(N)=S	.	.	.	.	6	-1
